From the supplement of paper PMC11732987, “Enantioselective OTUD7B fragment discovery through chemoproteomics screening and high-throughput optimisation” (Communications Chemistry, 2025) come the findings set out here.

Values without a mark were called inactive.

Common to all, as to test: log2 ratio of Biotin-Ahx-Ub-VS probe labelling (fragment/DMSO); higher = less target engagement (more negative = stronger competition), active = hit call of the paper (q ≤ 0.05, log2 ratio ≤ -1)
What all share (settings): compound concentration: 200 uM; treatment time: 3 h

One assay concerns the target T1, USP42 (UniProt Q9H9J4).
T1 sequence (whole entry): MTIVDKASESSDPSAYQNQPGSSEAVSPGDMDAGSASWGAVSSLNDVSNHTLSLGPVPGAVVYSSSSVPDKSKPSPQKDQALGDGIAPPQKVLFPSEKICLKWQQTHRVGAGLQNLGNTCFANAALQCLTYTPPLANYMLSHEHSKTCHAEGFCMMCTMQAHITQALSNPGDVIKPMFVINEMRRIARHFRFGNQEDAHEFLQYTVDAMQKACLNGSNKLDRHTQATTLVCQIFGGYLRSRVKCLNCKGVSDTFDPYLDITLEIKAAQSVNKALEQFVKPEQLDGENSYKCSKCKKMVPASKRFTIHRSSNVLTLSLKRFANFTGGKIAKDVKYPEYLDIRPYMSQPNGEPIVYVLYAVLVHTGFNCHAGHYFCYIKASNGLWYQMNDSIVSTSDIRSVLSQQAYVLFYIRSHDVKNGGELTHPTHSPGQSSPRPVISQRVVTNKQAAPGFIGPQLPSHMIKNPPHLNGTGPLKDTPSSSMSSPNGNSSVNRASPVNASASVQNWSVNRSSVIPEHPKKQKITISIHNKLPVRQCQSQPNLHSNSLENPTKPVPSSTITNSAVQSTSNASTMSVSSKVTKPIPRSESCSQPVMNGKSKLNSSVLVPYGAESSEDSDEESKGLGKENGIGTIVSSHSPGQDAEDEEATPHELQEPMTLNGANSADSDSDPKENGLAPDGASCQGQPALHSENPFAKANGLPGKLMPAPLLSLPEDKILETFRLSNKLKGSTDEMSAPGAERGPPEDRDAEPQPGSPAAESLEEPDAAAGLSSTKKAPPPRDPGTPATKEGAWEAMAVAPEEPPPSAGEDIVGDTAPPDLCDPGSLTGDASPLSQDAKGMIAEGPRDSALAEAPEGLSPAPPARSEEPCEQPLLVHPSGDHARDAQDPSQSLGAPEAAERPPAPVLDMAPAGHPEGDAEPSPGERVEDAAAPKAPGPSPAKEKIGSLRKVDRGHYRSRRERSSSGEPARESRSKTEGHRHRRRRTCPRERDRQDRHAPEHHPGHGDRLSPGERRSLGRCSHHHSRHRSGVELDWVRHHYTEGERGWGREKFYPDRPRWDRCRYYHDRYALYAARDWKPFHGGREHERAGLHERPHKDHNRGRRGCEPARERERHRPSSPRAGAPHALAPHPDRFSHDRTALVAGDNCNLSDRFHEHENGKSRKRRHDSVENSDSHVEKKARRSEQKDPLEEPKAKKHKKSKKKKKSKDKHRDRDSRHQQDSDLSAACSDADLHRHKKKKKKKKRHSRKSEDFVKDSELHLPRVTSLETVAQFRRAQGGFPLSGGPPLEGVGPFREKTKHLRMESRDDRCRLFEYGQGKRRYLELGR
The procedure, abridged:
(§1)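 HEK293T lysate, 495 µg per sample in Tris/CHAPS/IGEPAL buffer with protease inhibitors, was treated in triplicate with fragment at 200 µM or vehicle for 3 h and then with Biotin-Ahx-Ub-VS at 0.5 µM final for 1 h. Labelled DUBs were NeutrAvidin-enriched, digested with LysC and trypsin, and run by diaPASEF LC-MS/MS. Spectronaut label-free quantities were global-median-normalised, and values are average log2 fragment/vehicle ratios by unpaired t-test on proteins with ≥2 unique peptides.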

The next assay addresses USP46 (UniProt P62068). The procedure, abridged:
as §1

A further assay addresses T2, USP47 (UniProt Q96K76).
T2 sequence (whole entry): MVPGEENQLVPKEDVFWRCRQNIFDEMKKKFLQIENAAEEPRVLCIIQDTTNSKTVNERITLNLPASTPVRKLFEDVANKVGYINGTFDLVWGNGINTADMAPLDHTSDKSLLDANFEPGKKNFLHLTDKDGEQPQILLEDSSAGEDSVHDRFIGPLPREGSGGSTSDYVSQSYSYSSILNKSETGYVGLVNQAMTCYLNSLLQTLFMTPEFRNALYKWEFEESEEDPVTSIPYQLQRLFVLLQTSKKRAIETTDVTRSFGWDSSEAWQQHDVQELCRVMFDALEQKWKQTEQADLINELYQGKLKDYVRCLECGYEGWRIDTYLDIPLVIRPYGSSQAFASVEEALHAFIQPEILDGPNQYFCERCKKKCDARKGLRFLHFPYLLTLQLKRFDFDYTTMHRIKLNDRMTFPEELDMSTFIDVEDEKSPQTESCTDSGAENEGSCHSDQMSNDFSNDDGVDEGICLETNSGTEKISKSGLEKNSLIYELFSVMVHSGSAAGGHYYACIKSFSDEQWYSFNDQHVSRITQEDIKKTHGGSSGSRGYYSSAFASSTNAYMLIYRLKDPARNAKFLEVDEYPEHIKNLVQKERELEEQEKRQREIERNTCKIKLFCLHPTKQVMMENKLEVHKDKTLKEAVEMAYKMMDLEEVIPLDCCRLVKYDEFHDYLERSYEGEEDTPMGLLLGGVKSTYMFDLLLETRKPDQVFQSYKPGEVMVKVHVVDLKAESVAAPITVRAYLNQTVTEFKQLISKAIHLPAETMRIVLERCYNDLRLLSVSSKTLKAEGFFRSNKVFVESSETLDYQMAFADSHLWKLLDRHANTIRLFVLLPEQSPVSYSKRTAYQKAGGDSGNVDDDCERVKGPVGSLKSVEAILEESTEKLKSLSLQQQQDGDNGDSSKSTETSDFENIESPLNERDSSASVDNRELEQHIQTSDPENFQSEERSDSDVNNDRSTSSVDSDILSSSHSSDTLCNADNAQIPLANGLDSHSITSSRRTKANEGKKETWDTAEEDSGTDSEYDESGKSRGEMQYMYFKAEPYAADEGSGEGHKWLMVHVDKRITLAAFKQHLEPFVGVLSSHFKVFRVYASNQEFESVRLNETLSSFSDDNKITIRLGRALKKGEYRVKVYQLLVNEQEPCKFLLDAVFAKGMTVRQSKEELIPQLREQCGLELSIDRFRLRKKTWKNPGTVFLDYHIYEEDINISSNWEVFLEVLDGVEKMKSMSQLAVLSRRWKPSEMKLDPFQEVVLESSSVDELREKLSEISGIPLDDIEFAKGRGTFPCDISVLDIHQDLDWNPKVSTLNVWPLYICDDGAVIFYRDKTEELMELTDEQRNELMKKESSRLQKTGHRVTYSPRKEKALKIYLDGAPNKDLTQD
The procedure, abridged:
as §1

A further assay has as its target T3, USP48 (UniProt Q86UV5).
T3 sequence (whole entry): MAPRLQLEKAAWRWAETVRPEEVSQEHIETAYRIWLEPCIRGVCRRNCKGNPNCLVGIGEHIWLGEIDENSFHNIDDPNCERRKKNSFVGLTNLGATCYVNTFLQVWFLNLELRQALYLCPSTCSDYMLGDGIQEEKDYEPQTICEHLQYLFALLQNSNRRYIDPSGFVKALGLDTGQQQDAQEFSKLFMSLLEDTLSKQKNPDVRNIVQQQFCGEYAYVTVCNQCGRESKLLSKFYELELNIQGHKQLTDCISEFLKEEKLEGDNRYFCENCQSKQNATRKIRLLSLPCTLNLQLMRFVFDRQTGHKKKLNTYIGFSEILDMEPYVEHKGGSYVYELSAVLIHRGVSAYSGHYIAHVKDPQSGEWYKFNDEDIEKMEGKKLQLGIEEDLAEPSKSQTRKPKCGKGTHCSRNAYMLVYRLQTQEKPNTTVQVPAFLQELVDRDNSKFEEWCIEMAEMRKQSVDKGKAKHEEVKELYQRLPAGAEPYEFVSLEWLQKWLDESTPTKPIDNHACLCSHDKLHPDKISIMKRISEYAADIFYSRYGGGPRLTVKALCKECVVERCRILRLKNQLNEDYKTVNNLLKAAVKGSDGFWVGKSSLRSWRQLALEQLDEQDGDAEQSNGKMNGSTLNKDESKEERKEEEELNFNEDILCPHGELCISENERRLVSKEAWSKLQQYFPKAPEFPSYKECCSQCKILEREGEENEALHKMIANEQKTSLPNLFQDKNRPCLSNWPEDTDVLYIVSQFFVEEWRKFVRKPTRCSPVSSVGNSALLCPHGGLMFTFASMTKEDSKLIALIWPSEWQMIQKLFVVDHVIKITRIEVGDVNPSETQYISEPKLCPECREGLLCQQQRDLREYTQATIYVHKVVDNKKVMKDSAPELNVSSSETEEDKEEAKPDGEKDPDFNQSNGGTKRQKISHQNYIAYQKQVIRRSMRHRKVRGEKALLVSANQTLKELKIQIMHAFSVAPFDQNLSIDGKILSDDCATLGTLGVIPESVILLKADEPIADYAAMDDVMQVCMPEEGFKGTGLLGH
The procedure, abridged:
as §1

The next assay concerns the target T4, USP5 (UniProt P45974).
T4 sequence (whole entry): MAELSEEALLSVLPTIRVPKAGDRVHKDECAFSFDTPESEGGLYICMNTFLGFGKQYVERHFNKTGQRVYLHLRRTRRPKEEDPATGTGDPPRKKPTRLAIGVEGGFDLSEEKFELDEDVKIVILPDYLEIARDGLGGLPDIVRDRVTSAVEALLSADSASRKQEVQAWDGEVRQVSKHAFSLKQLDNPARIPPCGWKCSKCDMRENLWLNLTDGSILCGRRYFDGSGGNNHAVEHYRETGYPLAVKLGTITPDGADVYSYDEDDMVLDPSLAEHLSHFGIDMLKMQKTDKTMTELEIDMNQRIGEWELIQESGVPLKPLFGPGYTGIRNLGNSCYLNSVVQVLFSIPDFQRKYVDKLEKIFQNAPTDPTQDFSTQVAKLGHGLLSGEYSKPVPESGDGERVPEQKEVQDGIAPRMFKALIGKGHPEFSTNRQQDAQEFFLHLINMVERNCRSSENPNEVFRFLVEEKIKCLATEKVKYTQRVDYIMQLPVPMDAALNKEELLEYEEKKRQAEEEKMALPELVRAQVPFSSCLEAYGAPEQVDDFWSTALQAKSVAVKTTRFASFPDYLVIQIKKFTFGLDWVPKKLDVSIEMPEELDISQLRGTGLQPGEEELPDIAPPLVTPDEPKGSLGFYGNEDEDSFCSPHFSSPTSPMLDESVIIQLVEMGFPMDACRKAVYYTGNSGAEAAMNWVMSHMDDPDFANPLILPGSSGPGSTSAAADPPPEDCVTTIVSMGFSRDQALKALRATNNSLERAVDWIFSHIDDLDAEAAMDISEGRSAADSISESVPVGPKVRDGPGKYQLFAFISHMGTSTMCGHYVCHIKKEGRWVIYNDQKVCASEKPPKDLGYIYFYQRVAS
The procedure, abridged: as §1

Another assay concerns the target USP54 (UniProt Q70EL1). Summed up:
as §1

For another assay, the target named is USP7 (UniProt Q93009). The procedure, abridged:
as §1

In a further assay the target is T5, USP8 (UniProt P40818).
T5 sequence (whole entry): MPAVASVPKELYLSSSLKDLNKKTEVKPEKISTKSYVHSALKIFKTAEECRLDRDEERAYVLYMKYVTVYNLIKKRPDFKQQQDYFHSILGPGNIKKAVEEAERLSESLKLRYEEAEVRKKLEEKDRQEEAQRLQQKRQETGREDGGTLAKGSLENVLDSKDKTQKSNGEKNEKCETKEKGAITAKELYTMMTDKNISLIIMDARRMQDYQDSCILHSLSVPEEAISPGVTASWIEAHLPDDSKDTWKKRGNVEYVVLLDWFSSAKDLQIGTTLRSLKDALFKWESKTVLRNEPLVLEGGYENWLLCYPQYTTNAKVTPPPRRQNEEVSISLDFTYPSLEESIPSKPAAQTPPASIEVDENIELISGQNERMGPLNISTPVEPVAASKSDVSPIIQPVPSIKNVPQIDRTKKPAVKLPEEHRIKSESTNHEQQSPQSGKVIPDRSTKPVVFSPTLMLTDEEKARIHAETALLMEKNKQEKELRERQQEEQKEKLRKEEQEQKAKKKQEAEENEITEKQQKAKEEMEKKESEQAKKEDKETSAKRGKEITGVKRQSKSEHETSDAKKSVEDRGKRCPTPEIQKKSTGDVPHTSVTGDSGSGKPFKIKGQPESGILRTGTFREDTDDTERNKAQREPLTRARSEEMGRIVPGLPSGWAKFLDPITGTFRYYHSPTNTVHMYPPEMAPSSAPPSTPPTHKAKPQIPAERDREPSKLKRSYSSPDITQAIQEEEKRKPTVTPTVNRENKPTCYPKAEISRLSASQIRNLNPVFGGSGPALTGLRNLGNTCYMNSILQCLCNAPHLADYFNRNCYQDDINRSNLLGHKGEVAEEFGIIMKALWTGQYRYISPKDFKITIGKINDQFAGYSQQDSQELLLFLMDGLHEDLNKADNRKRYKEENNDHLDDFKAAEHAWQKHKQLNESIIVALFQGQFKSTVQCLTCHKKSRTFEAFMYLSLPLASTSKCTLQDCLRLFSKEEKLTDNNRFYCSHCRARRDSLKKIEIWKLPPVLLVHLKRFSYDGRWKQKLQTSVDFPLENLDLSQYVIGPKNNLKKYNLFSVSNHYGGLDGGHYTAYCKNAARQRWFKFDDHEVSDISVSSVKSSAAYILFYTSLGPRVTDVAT
The procedure, abridged:
as §1

For another assay, the target named is USP9X (UniProt Q93008). The procedure, abridged:
as §1

The target of another assay is UniProt O00487. Summed up: as §1
Sequence of UniProt O00487 (O00487 whole entry): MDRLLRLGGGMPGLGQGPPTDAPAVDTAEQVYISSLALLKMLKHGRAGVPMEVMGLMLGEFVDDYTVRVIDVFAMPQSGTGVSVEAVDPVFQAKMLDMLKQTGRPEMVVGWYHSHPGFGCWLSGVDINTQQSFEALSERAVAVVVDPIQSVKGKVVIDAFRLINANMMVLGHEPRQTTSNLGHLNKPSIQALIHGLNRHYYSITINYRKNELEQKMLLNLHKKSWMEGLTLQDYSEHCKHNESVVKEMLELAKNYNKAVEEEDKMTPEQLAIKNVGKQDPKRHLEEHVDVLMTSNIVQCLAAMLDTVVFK

Sequence of USP54 (Q70EL1 whole entry): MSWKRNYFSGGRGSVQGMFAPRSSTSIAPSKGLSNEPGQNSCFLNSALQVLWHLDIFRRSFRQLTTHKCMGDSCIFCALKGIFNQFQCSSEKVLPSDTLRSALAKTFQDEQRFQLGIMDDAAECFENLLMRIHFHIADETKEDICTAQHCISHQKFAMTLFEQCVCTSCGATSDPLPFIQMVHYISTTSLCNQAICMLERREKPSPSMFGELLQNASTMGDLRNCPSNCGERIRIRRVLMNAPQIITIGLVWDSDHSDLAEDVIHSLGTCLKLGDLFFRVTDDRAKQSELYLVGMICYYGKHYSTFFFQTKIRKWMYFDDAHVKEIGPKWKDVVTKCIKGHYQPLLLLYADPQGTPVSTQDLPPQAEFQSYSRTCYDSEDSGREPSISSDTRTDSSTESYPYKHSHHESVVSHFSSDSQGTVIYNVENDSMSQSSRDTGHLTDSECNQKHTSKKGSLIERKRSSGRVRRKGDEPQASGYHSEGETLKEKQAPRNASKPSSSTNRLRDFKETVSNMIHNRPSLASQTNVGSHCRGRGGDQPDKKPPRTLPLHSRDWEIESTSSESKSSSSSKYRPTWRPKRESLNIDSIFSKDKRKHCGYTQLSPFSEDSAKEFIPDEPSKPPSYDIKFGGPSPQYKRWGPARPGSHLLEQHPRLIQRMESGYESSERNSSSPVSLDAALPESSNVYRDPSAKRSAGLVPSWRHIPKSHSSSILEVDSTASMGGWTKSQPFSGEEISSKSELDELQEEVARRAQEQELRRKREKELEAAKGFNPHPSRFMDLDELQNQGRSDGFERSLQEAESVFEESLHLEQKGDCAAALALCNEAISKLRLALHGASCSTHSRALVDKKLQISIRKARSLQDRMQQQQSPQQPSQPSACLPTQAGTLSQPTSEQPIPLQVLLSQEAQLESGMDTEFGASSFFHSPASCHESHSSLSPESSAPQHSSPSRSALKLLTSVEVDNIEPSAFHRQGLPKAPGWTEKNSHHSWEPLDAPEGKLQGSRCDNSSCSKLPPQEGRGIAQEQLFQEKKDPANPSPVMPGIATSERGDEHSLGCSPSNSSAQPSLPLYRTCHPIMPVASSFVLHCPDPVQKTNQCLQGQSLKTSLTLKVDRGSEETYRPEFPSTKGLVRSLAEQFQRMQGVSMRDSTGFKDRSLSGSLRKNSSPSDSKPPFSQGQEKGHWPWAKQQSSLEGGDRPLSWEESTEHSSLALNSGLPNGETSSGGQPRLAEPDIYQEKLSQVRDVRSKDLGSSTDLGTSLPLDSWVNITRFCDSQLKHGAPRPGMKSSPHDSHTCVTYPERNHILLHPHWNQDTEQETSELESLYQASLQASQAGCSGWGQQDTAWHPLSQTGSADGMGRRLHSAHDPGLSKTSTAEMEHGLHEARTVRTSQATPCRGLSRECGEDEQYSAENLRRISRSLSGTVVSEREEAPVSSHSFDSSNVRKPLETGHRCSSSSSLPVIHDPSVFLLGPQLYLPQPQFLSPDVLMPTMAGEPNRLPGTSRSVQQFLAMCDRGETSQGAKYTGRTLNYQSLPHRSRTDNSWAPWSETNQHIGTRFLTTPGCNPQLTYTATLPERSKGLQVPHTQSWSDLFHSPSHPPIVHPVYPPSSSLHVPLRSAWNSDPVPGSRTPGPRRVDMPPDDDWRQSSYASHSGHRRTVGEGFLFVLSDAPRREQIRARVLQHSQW
Sequence of USP9X (Q93008 whole entry): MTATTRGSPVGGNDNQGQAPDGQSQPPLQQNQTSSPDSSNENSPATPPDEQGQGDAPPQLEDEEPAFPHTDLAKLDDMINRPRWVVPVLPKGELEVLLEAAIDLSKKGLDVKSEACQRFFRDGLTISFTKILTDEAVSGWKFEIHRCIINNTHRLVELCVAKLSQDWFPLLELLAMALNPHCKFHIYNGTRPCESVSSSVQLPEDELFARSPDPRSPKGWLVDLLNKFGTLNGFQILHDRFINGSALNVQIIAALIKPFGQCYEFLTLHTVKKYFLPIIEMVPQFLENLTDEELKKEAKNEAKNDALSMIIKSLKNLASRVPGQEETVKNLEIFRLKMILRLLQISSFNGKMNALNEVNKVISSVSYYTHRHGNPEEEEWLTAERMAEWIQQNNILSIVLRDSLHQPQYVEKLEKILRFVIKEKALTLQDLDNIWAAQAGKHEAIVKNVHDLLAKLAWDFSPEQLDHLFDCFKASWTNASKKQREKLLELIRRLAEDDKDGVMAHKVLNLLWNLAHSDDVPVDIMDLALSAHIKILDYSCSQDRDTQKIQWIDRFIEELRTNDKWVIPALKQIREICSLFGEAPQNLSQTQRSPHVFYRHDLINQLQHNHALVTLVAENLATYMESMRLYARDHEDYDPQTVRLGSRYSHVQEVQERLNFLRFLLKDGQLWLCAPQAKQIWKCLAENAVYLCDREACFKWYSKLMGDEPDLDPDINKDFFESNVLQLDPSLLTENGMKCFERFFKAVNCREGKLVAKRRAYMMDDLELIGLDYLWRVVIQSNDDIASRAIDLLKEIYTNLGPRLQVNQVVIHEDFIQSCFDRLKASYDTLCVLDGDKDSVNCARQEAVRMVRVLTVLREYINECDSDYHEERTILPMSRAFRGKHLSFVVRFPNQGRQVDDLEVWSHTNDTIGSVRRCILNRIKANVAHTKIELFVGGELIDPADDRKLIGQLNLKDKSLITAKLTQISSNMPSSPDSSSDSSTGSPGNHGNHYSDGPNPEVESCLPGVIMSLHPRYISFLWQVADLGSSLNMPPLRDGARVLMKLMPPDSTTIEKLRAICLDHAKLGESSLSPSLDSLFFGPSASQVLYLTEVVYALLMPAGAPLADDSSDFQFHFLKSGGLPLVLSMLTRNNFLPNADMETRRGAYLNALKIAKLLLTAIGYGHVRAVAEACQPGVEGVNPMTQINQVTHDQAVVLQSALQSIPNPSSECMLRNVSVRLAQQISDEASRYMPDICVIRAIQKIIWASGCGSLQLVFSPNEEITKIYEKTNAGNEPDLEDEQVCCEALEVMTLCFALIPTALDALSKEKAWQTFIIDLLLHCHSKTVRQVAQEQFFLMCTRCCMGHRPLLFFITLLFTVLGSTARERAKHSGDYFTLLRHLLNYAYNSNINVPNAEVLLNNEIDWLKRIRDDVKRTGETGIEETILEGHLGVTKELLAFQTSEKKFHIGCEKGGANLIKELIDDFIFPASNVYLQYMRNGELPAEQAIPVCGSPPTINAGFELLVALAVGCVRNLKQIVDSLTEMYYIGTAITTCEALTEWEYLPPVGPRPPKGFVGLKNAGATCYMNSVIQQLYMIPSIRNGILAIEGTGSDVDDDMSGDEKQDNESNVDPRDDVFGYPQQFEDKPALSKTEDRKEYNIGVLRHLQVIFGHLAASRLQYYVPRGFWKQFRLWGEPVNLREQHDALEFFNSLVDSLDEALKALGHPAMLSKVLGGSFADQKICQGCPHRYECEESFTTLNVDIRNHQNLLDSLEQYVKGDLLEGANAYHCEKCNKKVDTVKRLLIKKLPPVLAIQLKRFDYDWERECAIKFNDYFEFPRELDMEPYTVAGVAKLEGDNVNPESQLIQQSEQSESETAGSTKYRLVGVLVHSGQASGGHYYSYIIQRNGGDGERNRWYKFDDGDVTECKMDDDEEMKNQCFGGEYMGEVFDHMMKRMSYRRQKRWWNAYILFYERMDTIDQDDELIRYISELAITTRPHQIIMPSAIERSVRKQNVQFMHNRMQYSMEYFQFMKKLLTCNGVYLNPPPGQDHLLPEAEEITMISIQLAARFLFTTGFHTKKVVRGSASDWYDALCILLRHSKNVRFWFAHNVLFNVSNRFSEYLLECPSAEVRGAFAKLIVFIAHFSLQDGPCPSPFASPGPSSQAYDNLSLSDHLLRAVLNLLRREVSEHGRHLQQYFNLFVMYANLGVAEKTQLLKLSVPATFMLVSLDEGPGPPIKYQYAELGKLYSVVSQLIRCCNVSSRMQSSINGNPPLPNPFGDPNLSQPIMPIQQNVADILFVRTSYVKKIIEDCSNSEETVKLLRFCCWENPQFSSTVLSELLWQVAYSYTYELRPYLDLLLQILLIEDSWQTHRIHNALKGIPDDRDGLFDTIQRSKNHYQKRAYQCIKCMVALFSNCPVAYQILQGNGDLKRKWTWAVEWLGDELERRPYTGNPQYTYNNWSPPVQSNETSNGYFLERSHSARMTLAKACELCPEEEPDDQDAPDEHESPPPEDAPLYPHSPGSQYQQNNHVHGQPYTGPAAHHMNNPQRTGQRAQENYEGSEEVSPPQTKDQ
Sequence of USP46 (P62068 whole entry): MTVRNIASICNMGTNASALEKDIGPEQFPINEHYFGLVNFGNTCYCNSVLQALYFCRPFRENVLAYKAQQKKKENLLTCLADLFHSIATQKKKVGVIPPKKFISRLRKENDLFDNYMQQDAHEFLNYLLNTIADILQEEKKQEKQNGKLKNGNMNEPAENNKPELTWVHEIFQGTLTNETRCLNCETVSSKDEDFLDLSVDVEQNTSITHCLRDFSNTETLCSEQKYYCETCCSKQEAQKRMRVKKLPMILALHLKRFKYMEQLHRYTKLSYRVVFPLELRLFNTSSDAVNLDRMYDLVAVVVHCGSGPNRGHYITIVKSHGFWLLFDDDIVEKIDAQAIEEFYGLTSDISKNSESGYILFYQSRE

On to `Cl.O=C(CCl)NCc1cc2c(nc1O)CCCC2`, for which the “log2 ratio of Biotin-Ahx-Ub-VS probe labelling” value (shortened to “log2 ratio”) was -0.448 with USP42; 0.127 with USP46; -1.45 (active) with USP47; -0.169 with USP48; 0.0226 with USP5; 0.773 with USP54. Also, the “log2 ratio” value was -0.155 in the assay with USP7, -0.3 in the assay with USP8, -0.309 in the assay with USP9X and -0.0291 with UniProt O00487.

With `O=C(CCl)NCC1(c2ccccc2)CC1`, the “log2 ratio” value is -0.475 with USP42; 0.0609 with USP46; -0.388 in the assay with USP47; -0.502 with USP48; 0.023 with USP5; 0.574 in the assay with USP54. Moreover, the “log2 ratio” value in the assay with USP7 was -0.075; with USP8, -0.144; with USP9X, -0.121; in the assay with UniProt O00487, -0.00244.
